Only some compounds are listed: those with a hit (about 0.96% of all), similar ones and a draw of the others.
sdo1 growth: sdo1-depleted yeast growth rescue; S. cerevisiae sdo1-depleted JHY4D growth rescue, OD600 30 h; active compounds read high; pdr5 snq2 efflux-pump mutant strain; actives 0.21% (n = 140,000); AID 817; z-score at 10 µM;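 active = z-score above 3 at both the 24 hr and the 30 hr optical density reads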;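 note: z-score against mean and SD of all compound wells on the same plate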
Phagocyt inh: macrophage phagocytosis inhibition. AID 1029. actives 0.07% (n = 110,000). inhibition, % at 5 µM. J774A.1 macrophage IgG-bead phagocytosis, imaging;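 active = inhibition above the mean of the plate negative controls plus 5 SD, cut at about 13% in these data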;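 note: phagocytic index as fraction of beads internalized from green versus red external bead signal; plate controls were DMSO negative control for no effect and cytochalasin-D positive control for full effect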
cytoskel mod: cytoskeleton assembly modification; HUVEC TNFa F-actin phalloidin imaging, high content; inhibition, % at 2 µM; actives 0.18% (n = 91,000); AID 836;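 active = inhibition above the batch mean plus 3 SD and confirmed as a hit by visual image inspection, cut at about 30% in these data, passing the limit was not always enough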
sEH inhibitor: soluble epoxide hydrolase (human) inhibition. P34913. recombinant human sEH enzymatic activity assay. inhibition, % at 2 µM. actives 0.34% (n = 91,000). AID 707; in the data active = inhibition above about 80%
Target sequence (P34913 whole entry, looked up): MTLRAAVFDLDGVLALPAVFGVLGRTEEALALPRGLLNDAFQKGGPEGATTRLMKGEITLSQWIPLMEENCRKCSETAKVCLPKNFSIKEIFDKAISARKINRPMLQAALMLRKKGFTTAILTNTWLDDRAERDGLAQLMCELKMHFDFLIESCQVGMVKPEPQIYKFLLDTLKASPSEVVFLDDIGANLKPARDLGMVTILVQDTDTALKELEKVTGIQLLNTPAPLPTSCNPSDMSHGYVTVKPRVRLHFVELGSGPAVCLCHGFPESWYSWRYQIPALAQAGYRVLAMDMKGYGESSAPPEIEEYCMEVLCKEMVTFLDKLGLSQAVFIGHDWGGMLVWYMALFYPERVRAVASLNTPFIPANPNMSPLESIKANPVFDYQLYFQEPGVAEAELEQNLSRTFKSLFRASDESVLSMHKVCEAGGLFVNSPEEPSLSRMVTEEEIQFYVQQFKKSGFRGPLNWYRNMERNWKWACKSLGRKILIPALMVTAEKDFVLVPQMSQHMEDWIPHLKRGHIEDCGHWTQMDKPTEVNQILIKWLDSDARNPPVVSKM
sEH act: soluble epoxide hydrolase (human) activation | P34913 | purified human sEH enzymatic activity, activator screen | activation, % at 2 µM | actives 0.04% (n = 91,000) | AID 717; in the data active = activation above about 37%
E-sel TNF inh: blocks E-selectin expression induced by TNF alpha | HUVEC TNFa-induced E-selectin immunofluorescence, high content | inhibition, % at 2 µM | actives 0.71% (n = 120,000);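 active = inhibition above the batch mean plus 3 SD, and confirmed as a hit on visual image review, cut at about 43% in these data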;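 note: 0% = TNF-stimulated DMSO wells and 100% = unstimulated control wells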
SDO1 rescue DR: confirmation of growth rescue in SDO1-depleted yeast, bone marrow failure; shares compounds with sdo1 growth; S. cerevisiae JHY4D (SDO1-depleted) growth rescue, OD600, 30 h; active compounds read high; efflux-deficient strain, SNQ2 and PDR5 mutated; OD recovery (test concentration not listed); actives 44% (n = 440); AID 949;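 active = yeast growth recovered at 30 hours, either rising with dose fitted slope above 0.001 or with average optical density gain above 0.07, some results past the limit were not filed as active; inactive = growth falling with dose or no effect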;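 note: gain in OD600 from 0 h to 30 h averaged across all seven doses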
Starred values were filed as active, the others as inactive.

For CCOC(=O)c1c(NC(=S)Nc2ccc(C)cc2)sc2c1CCC2 the results were sdo1 growth 2.7, E-sel TNF inh 45 and SDO1 rescue DR 0.088*.
O=C(C1CC=CCC1)N1CCN(C(=O)C2CC=CCC2)CC1 (stereo unspecified) was read as sdo1 growth 1.2, cytoskel mod 22, sEH inhibitor -2, sEH act 4 and E-sel TNF inh -16.
For COCCNC(=O)C(=O)NCC1OCCN1C(=O)c1ccc(Cl)cc1 (stereo unspecified) the results were sdo1 growth 11*, E-sel TNF inh 4 and SDO1 rescue DR 0.037.
For CC(=O)c1sc(NC(=O)c2cc3c(C)nn(-c4ccccc4)c3s2)nc1C the results were sdo1 growth 4*, Phagocyt inh -3, cytoskel mod 8, sEH inhibitor -5, sEH act 8, E-sel TNF inh 0 and SDO1 rescue DR 0.11*.
For COc1ccc(-c2nc3ccccc3o2)cc1NC(=O)c1ccc(Br)o1 the results were sdo1 growth 2.1, Phagocyt inh 0, cytoskel mod -3, E-sel TNF inh -25 and SDO1 rescue DR 0.064*.
N#Cc1ccc(-n2nccc2-c2cnc3n(c2=O)CCS3)cc1 was read as sdo1 growth 0.26, Phagocyt inh -1, cytoskel mod -13, sEH inhibitor -5, sEH act 3 and E-sel TNF inh -3.
For Cc1ccccc1N1CCN(C(=O)CN2C(=O)c3ccccc3C2=O)CC1 the results were sdo1 growth 7.4*, Phagocyt inh -2, E-sel TNF inh -24 and SDO1 rescue DR 0.075*.
COC(=O)C(Cc1c[nH]c2ccccc12)NC(=O)C(C)C (stereo unspecified) was read as sdo1 growth 0.53, Phagocyt inh 9, cytoskel mod -13, sEH inhibitor 2, sEH act 1 and E-sel TNF inh 11.
For COc1ccccc1NC(=O)c1ccc(Br)o1 the results were sdo1 growth 1.6, Phagocyt inh 2, cytoskel mod 9, sEH inhibitor 3, sEH act -2 and E-sel TNF inh 5.
Screening CN1C(=O)S/C(=C/c2ccccc2OCc2ccc(C(=O)O)cc2)C1=O returned E-sel TNF inh -13.
`O=S(=O)(Nc1ccc(Cc2ccncc2)cc1)c1cccs1` gave sdo1 growth -0.43, Phagocyt inh 5, cytoskel mod -10, sEH inhibitor 0, sEH act 3 and E-sel TNF inh 20.
Screening O=C(CN1CCc2ccccc2C1)c1cccs1 returned sdo1 growth 5.6*, Phagocyt inh 0, cytoskel mod 7, sEH inhibitor -16, sEH act 16, E-sel TNF inh -14 and SDO1 rescue DR 0.096*.
For CCOC(=O)N1CCN(C(=O)C2CC(c3cc(OC)ccc3OC)=NO2)CC1 (stereo unspecified) the results were sdo1 growth -0.08, Phagocyt inh -1, cytoskel mod 3, sEH inhibitor 0, sEH act 2 and E-sel TNF inh 36.
For Cc1cc2cc3c(cc2nc1SCC(=O)OC(C)C)OCCO3 the results were sdo1 growth 3.1*, Phagocyt inh 0, cytoskel mod 13, sEH inhibitor -2, sEH act 0, E-sel TNF inh 40 and SDO1 rescue DR 0.042.
`Cc1cc(C)n(Cc2ccc(Cl)cc2Cl)c(=O)c1S(=O)(=O)c1ccccc1` gave sdo1 growth -1.6, Phagocyt inh 0, cytoskel mod 32, sEH inhibitor 11, sEH act -10 and E-sel TNF inh 15.
For CCC(CC)C(=O)Nc1cc(C(=O)OC)ccc1C(=O)OC the results were sdo1 growth 10*, Phagocyt inh -3 and SDO1 rescue DR 0.025.
CC(C)(C)Cc1nnc(NS(C)(=O)=O)s1 was read as cytoskel mod 4, sEH inhibitor 1, sEH act 2 and E-sel TNF inh -8.
